The whole screen tested about 5,500 compounds, of which about 2,000 (36%) were called active. Not shown: some 18% with an inconclusive outcome. Cut-off read from the data, not from the text of the source: active = normalized growth mostly below about 0.91 (no sharp cut-off); inconclusive = no clear call, values can overlap the other calls; inactive = mostly above about 0.92. The list shows a part of the results.
Test: chemical genetic growth profiling, strain panel (AID 1159580);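 note: tested at 20 µM; growth read once vehicle control cultures reached saturation at 30 °C; 1 = growth at the plate median or of vehicle wells; lower values mean less growth of the strain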
Conditions: S. cerevisiae deletion strains, growth OD
[1] = locus YDL101C, strain DUN1, hits give low values
[2] = locus YHR030C, strain SLT2, hits give low values

Measured: normalized growth

Cc1nn(Cc2nnc(SCc3cccc(C(F)(F)F)c3)o2)c(C)c1Br
inactive: locus YAR019C, strain CDC15, hits give low values 0.982 | locus YBL105C, strain PKC1, hits give low values 0.969 | locus YBR135W, strain CKS1, hits give low values 0.967 | locus YBR136W, strain MEC1, hits give low values 0.97 | locus YBR160W, strain CDC28, hits give low values 0.975 | locus YDL017W, strain CDC7, hits give low values 0.977 | locus YDL028C, strain MPS1, hits give low values 0.973 | [1] 0.972 | locus YDL108W, strain KIN28, hits give low values 0.969 | locus YDL132W, strain cdc53, hits give low values 0.969 | locus YDL214C, strain PRR2, hits give low values 0.932 | locus YDR052C, strain DBF4, hits give low values 0.983 | locus YDR054C, strain cdc34, hits give low values 0.975 | locus YDR226W, strain ADK1, hits give low values 0.977 | locus YDR477W, strain SNF1, hits give low values 0.968 | locus YER123W, strain YCK3, hits give low values 0.921 | locus YER133W, strain GLC7, hits give low values 0.967 | locus YFL009W, strain cdc4, hits give low values 0.973 | locus YFL029C, strain CAK1, hits give low values 0.979 | locus YFR003C, strain YPI1, hits give low values 0.971 | locus YFR019W, strain FAB1, hits give low values 0.952 | locus YFR028C, strain CDC14, hits give low values 0.963 | locus YGR040W, strain KSS1, hits give low values 0.957 | locus YGR052W, strain FMP48, hits give low values 0.965 | locus YGR092W, strain DBF2, hits give low values 0.987 | [2] 1.03 | locus YHR079C, strain IRE1, hits give low values 1 | locus YHR082C, strain KSP1, hits give low values 1 | locus YHR205W, strain SCH9, hits give low values 0.959 | locus YIL147C, strain SLN1, hits give low values 0.968 | locus YJL095W, strain BCK1, hits give low values 0.965 | locus YJL128C, strain PBS2, hits give low values 0.945 | locus YJL157C, strain FAR1, hits give low values 0.965 | locus YJR016C, strain ILV3, hits give low values 0.978 | locus YJR066W, strain TOR1 (second series), hits give low values 0.969 | locus YJR066W, strain TOR1, hits give low values 1.03 | locus YKL048C, strain ELM1, hits give low values 0.974 | locus YKL067W, strain YNK1, hits give low values 0.944 | locus YKL101W, strain HSL1, hits give low values 0.905 | locus YKL193C, strain SDS22, hits give low values 0.971 | locus YKL203C, strain TOR2, hits give low values 1.01 | locus YLR133W, strain CKI1, hits give low values 0.935 | locus YLR403W, strain SFP1, hits give low values 0.949 | locus YML070W, strain DAK1, hits give low values 0.916 | locus YMR001C, strain CDC5, hits give low values 0.973 | locus YMR205C, strain PFK2 (second series), hits give low values 0.946 | locus YMR277W, strain FCP1, hits give low values 0.974 | locus YNL006W, strain LST8, hits give low values 0.971 | locus YNL020C, strain ARK1, hits give low values 0.942 | locus YNL161W, strain CBK1, hits give low values 0.969 | locus YNL183C, strain NPR1, hits give low values 0.99 | locus YNL207W, strain RIO2, hits give low values 0.975 | locus YNL222W, strain SSU72, hits give low values 0.97 | locus YNL307C, strain MCK1 (second series), hits give low values 0.956 | locus YOL078W, strain AVO1, hits give low values 0.967 | locus YOL136C, strain PFK27, hits give low values 0.881 | locus YOR061W, strain CKA2, hits give low values 0.952 | locus YOR119C, strain RIO1, hits give low values 1.02 | locus YOR231W, strain MKK1, hits give low values 0.91 | locus YOR329C, strain SCD5, hits give low values 0.978 | locus YPL031C, strain PHO85, hits give low values 0.961 | locus YPL153C, strain RAD53, hits give low values 0.972 | locus YPL204W, strain HRR25, hits give low values 0.932 | locus YPL209C, strain IPL1, hits give low values 0.982 | locus YPL256C, strain CLN2, hits give low values 0.965 | locus YPR025C, strain CCL1, hits give low values 0.974 | locus YPR106W, strain ISR1, hits give low values 0.975 | locus YPR111W, strain DBF20, hits give low values 0.947 | strain NNK1, hits give low values 0.961 | strain TSCII, hits give low values 0.972
active: locus YLR113W, strain HOG1, hits give low values 0.854

Cc1nn(Cc2n[nH]c(=S)o2)c(C)c1Br
inactive: locus YAL013W, strain DEP1, hits give low values 0.998 | locus YBR229C, strain ROT2, hits give low values 0.993 | [1] 1 | locus YDR150W, strain NUM1, hits give low values 0.933 | locus YEL061C, strain CIN8, hits give low values 1.02 | locus YGR078C, strain PAC10, hits give low values 0.981 | [2] 1.02 | locus YHR087W, strain rtc3, hits give low values 0.983 | locus YJL187C, strain SWE1, hits give low values 0.968 | locus YJR043C, strain POL32, hits give low values 0.983 | locus YJR075W, strain HOC1, hits give low values 0.979 | locus YKL190W, strain CNB1, hits give low values 1.02 | locus YLR039C, strain RIC1, hits give low values 1.02 | locus YLR058C, strain SHM2 (second series), hits give low values 0.996 | locus YLR085C, strain ARP6, hits give low values 1.09 | locus YLR262C, strain YPT6, hits give low values 1.04 | locus YML094W, strain GIM5, hits give low values 1.02 | locus YMR219W, strain ESC1, hits give low values 0.996 | locus YMR263W, strain SAP30, hits give low values 0.93 | locus YNL128W, strain TEP1, hits give low values 1.01 | locus YNL153C, strain GIM3, hits give low values 1.01 | locus YNL298W, strain CLA4 (second series), hits give low values 1.05 | locus YNL322C, strain KRE1, hits give low values 0.999 | locus YNR030W, strain Alg12, hits give low values 1.01 | locus YPL055C, strain LGE1, hits give low values 0.955 | locus YPL241C, strain CIN2, hits give low values 1.02 | locus YPR135W, strain CTF4, hits give low values 1.04

Reference: PubChem BioAssay AID1159580 (chemical genetic matrix, 2015)
